The list is not random: actives were taken first. Their share in the collection is about 7.5%.
B2AR arrestin = recruits beta-arrestin to the human beta2-adrenergic receptor. P07550. beta-arrestin recruitment to beta2AR, cell-based reporter. Potency, µM (series often up to 46.1 µM), actives largely listed as activators. actives 0.02% (n = 330,000); further: nearly all actives have a fitted effect of over 65% in size
VP16 counter = Gal4-VP16 reporter inhibition counter-screen | Drosophila S2 Gal4-VP16 UAS-luciferase, luminescence, 20 h | Potency, µM (doses to about 53.6 µM), actives largely listed as inhibitors | actives 3.5% (n = 310,000);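 further: Gal4-VP16 expression switched on by copper sulfate through the metallothionein promoter; nearly all actives have a fitted effect of over 50% in size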
ELG1 repair inh = blocks ELG1-dependent DNA repair in HEK293T cells. Potency, µM (top dose mostly 46.1 µM), usual class: inhibitors. actives 2.3% (n = 330,000). HEK293T ELG1-luciferase reporter, luminescence, 16 h; DNA damage induced by 5-fluorouridine; further: nearly all actives have a fitted effect of over 55% in size
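Reporter activity after DNA damage by 5-fluorouridine is monitored. Compound-treated cells incubate 16 hr at 37 °C, then ONE-Glo is added for 30 min before luminescence reading.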
RORg inh = blocks mouse ROR gamma transcriptional activity. P51450. Potency, µM (titrated, usually from 53.6 µM), hits mostly inhibitors. Drosophila S2 Gal4-RORgamma UAS-luciferase reporter, 20 h. actives 5.4% (n = 310,000); further: nearly all actives have a fitted effect of over 60% in size
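Schneider cells (Drosophila), stable Gal4 DBD–ROR gamma + UAS-luc; 1 hr cmpd preincubation; Cu2+ induction 700 uM final; 20 hr ambient; luminescence.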
TSHR antagonist = blocks TSH signaling through the human TSH receptor. TSHR-expressing cells, TSH-stimulated cAMP HTRF, 2 h; hits give low values. AID 504810. P16473. activity change, negative = inhibition, % at 11.5 µM. actives 0.2% (n = 330,000);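 active means activity change below a set negative limit, meaning inhibition stronger than a set level, cut at about -70% in these data; inconclusive means activity change between two set negative limits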
Target sequence (P16473 whole entry, looked up): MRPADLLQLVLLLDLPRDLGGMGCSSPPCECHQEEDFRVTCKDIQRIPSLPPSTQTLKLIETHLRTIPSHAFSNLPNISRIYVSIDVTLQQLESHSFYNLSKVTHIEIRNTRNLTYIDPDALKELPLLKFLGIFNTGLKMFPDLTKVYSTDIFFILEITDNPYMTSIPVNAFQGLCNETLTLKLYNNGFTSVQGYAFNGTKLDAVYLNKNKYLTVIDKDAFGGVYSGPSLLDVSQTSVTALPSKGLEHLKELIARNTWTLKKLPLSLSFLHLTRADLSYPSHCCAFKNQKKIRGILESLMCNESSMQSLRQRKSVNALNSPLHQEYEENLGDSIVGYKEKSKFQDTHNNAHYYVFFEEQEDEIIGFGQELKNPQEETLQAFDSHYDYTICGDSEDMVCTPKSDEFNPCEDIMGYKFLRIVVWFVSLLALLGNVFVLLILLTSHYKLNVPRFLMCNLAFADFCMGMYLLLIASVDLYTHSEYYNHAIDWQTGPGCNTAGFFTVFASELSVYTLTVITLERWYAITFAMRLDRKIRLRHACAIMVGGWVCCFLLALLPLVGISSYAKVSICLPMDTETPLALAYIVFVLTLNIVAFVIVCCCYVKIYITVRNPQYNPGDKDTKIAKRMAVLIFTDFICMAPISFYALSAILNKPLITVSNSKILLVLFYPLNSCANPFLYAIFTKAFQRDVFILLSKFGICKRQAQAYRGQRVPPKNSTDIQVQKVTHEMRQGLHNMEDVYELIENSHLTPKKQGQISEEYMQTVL
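Inhibition of cAMP made by TSHR-expressing cells under TSH stimulation (4nM final, EC80; 2 h, 37 deg C) is quantified with a one-step lysis HTRF kit, anti-cAMP cryptate versus cAMP-d2.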
Large screens that a line does not name were inactive. Unless noted, the call rests on the fitted dose curve; in most records, active means well fitted curve in the direction sought with a large enough effect; inconclusive means small, poorly fitted or top-dose-only effect, or another doubt; inactive means no such curve, though single readings can be large; an effect the other way counts as inactive or inconclusive.

C=C1CCN(C(CC(C)C)C(=O)O)S(=O)(=O)c2ccccc21 (centres undefined)	none (no result: B2AR arrestin, ELG1 repair inh, TSHR antagonist)
C=C1c2ccccc2O[C@H](C(=O)OCC)[C@@H]1CCC(C)C (tested in a mixture with another compound)	RORg inh inconclusive (no result: B2AR arrestin, ELG1 repair inh, TSHR antagonist)
O=C(NCc1ccco1)c1nc2c(nnn2Cc2ccccc2Cl)c(=O)[nH]1	VP16 counter 7.94µM, ELG1 repair inh 20.6µM, RORg inh 14.1µM
O=C(NC(c1cccnc1)C(F)(F)F)c1cc(COc2ccc3c(c2)CCCC3)on1 (centres undefined)	VP16 counter 7.1µM, ELG1 repair inh inconclusive, RORg inh inconclusive
CC1=C/C(=N\NC(=O)c2ccccc2)CC1	VP16 counter inconclusive, ELG1 repair inh inconclusive, RORg inh 12.6µM
CCn1c(SCc2ccccc2Cl)nc2nc3c(cc2c1=O)CCCC3	VP16 counter inconclusive, ELG1 repair inh inconclusive, RORg inh 11µM
CN1CCN(CC(=O)N/N=C\c2c[nH]c3ccccc23)CC1	VP16 counter 22.4µM, ELG1 repair inh inconclusive, RORg inh inconclusive
COc1ccc(C2=Nn3c(nnc3-c3cc(OC)cc(OC)c3)SC2)cc1	none (no result: B2AR arrestin, ELG1 repair inh, TSHR antagonist)
CCNc1ncc2nc(-c3cn(C)c4ccccc34)c(=O)n(CCC#N)c2n1	none (no result: B2AR arrestin, ELG1 repair inh, TSHR antagonist)
O=C(Nc1ccc(Cl)c(S(=O)(=O)N2CCOCC2)c1)c1ccccn1	RORg inh inconclusive
CC(C)(C)C1CCc2c(C(=O)N/N=C/c3cccs3)csc2C1 (centres undefined)	ELG1 repair inh inconclusive, RORg inh inconclusive
Cn1cc(/C=C(\C#N)C(=O)Nc2cccc([N+](=O)[O-])c2)c2ccccc21	ELG1 repair inh inconclusive
Cc1ccc(-c2ccc(/C=N/NC(N)=S)o2)cc1	B2AR arrestin inconclusive, VP16 counter 2.5µM, ELG1 repair inh inconclusive, RORg inh 0.56µM
Cc1ccc(NC(=O)n2ncc3c(C)cccc32)cc1F	VP16 counter inconclusive, ELG1 repair inh inconclusive, RORg inh inconclusive
CC(C)[C@H](NC(=O)[C@H]1N2C(=O)c3ccccc3C2SC1(C)C)C(=O)NCc1ccco1 (some centres undefined)	none
N#Cc1cc(-c2ccccc2)nc(NN)n1	RORg inh inconclusive
CCCCn1c(=NC(=O)c2ccco2)c(C(=O)OCC)cc2c(=O)n3ccccc3nc21	none
C(=N\N1CCN(C2c3ccccc3-c3ccccc32)CC1)/c1ccccn1	VP16 counter inconclusive, RORg inh 7.08µM
CCCCCN(C(=O)COC(=O)c1ccc(C)cc1)c1c(N)n(CCCC)c(=O)[nH]c1=O	none (no result: VP16 counter, RORg inh)
CCn1c(C(c2ccccc2)c2ccccc2)n[nH]c1=S	VP16 counter inconclusive, RORg inh inconclusive
O=C(CSc1nnc(CNC(=O)c2ccc(F)cc2)o1)Nc1nccs1	none
CSCC[C@H](NC(=O)c1ccc(NC[C@@H](N)CS)cc1-c1ccccc1)C(=O)O	none (no result: B2AR arrestin, ELG1 repair inh, TSHR antagonist)
O=C(CCC(=O)Nc1cccc([N+](=O)[O-])c1)N/N=C/c1cccs1	none
S=C1NC2(CCCCC2)Nc2ccccc21	VP16 counter inconclusive, RORg inh 7.1µM
Cc1ccc2c(c1)c1n[nH]c(=S)nc1n2CCc1ccccc1	VP16 counter inconclusive, ELG1 repair inh inconclusive, RORg inh 4µM
Cc1cccc(Nc2ccc([N+](=O)[O-])cn2)c1	ELG1 repair inh inconclusive, RORg inh inconclusive
CC(=O)N1CCC(=NNc2ncc(C(F)(F)F)cc2Cl)CC1	VP16 counter inconclusive, RORg inh 3.2µM
Cn1c(=O)cnc2cnc(Nc3ccccc3)nc21	RORg inh inconclusive (no result: B2AR arrestin, ELG1 repair inh, TSHR antagonist)
O=C(O)CCCC(=O)Nc1ccc2c(c1)oc1ccccc12	VP16 counter inconclusive, RORg inh 11µM
CCN(CC(=O)Nc1ccc(N2CCOCC2)cc1)Cc1nc2ccccc2c(=O)[nH]1	VP16 counter 13µM, ELG1 repair inh inconclusive, RORg inh 4µM
Cn1c(=O)c2c(nc(N3CCN(Cc4ccccc4)CC3)n2CCSc2ncccn2)n(C)c1=O	ELG1 repair inh 5.17µM
Cc1cc(S(=O)(=O)N(Cc2ccc(C(C)C)cc2)CC2CCCO2)ccc1-n1cnnn1 (centres undefined)	ELG1 repair inh 16.4µM

Compound activity from PubChem BioAssay.
